Results as given in PubChem BioAssay (EPA / NIEHS).
Inconclusive results are not listed. The source made the active and inactive calls. The calls were made as follows: active = hit-call score of the fitted dose curve at least 0.9, where 1 is the maximum; inconclusive = response in the unintended direction; inactive = score below 0.9.

target: human Matrix Metalloproteinase-9 (MMP9), MMP9 (gene 4318) (UniProt P14780); assay: NVS_ENZ_hMMP9: NovaScreen (NVS) Enzymatic Assay for human Matrix Metalloproteinase-9 (MMP9) (AID 2283190);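 also: cell-free recombinant MMP9 protease activity read by fluorescent substrate signal; active means inhibition seen as loss of fluorescence signal versus DMSO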
Procedure, shortened: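 Cell-free recombinant MMP9 enzyme activity measured by fluorescence intensity 1 h after dosing. Primary screen in duplicate at 25 uM, actives followed in concentration series; loss of signal relative to DMSO.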

Sequence of human Matrix Metalloproteinase-9 (MMP9), MMP9 (gene 4318) (P14780 whole entry, looked up): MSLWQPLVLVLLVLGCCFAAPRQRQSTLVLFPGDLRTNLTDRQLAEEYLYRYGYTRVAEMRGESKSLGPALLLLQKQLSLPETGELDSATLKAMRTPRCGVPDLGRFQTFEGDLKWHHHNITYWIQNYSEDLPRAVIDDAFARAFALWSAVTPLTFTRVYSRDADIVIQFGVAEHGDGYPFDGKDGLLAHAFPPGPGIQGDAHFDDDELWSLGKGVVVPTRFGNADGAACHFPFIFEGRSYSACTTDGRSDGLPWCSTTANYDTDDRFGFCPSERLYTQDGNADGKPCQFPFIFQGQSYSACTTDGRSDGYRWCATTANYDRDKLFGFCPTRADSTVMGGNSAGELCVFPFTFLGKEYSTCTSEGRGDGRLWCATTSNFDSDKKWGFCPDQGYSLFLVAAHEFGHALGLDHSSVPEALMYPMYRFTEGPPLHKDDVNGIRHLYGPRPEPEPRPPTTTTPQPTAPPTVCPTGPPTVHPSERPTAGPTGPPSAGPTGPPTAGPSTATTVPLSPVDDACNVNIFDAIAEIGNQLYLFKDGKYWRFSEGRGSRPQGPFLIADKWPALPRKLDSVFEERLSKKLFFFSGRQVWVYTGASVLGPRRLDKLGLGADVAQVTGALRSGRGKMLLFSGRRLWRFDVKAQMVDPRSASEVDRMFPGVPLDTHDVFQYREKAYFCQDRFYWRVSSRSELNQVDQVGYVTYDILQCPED

| Compound | AC50 | outcome |
| --- | --- | --- |
| CCCCC(C=O)CC (configuration not stated) | 5.82 µM (active) |  |
| CC(C)c1cccc(C(C)C)c1N | 6.9 µM (active) |  |
| CC(C)C(=O)OCCOc1ccccc1 | 7.19 µM (active) |  |
| CCCCOC(=O)CCC(C)=O | 6.97 µM (active) |  |
| Cc1ccc(S(=O)(=O)N=C=O)cc1 | 7.22 µM (active) |  |
| CCCCCCCO | 0.197 µM (active) |  |
| CCCSSCCC | 6.62 µM (active) |  |
| OCCCc1ccccc1 |  | inactive |
| CCC(C)(O)CCCC(C)C (configuration not stated) | 0.972 µM (active) |  |
| CC(C)(CO)COC(=O)C(C)(C)CO | 9.37 µM (active) |  |
| CCCCCCOC(=O)CCCCC(=O)OCCCCCC | 7.16 µM (active) |  |
| CCCCCCCC(=O)OCC(COC(=O)CCCCCCC)OC(=O)CCCCCCC | 4.96 µM (active) |  |

target: human Phosphodiesterase 10 (PDE10), PDE10A (gene 10846) (UniProt Q9Y233); assay: NVS_ENZ_hPDE10: NovaScreen (NVS) Enzymatic Assay for human Phosphodiesterase 10 (PDE10) (AID 2283195)
Procedure, shortened: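 Recombinant human PDE10 with fluorescent substrate, 1 h, product separated by electrophoretic mobility shift. Loss of enzyme activity fitted against DMSO; initial screen 25 uM in duplicate, actives run to 50 uM maximum.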

Sequence of human Phosphodiesterase 10 (PDE10), PDE10A (gene 10846) (Q9Y233 whole entry, looked up): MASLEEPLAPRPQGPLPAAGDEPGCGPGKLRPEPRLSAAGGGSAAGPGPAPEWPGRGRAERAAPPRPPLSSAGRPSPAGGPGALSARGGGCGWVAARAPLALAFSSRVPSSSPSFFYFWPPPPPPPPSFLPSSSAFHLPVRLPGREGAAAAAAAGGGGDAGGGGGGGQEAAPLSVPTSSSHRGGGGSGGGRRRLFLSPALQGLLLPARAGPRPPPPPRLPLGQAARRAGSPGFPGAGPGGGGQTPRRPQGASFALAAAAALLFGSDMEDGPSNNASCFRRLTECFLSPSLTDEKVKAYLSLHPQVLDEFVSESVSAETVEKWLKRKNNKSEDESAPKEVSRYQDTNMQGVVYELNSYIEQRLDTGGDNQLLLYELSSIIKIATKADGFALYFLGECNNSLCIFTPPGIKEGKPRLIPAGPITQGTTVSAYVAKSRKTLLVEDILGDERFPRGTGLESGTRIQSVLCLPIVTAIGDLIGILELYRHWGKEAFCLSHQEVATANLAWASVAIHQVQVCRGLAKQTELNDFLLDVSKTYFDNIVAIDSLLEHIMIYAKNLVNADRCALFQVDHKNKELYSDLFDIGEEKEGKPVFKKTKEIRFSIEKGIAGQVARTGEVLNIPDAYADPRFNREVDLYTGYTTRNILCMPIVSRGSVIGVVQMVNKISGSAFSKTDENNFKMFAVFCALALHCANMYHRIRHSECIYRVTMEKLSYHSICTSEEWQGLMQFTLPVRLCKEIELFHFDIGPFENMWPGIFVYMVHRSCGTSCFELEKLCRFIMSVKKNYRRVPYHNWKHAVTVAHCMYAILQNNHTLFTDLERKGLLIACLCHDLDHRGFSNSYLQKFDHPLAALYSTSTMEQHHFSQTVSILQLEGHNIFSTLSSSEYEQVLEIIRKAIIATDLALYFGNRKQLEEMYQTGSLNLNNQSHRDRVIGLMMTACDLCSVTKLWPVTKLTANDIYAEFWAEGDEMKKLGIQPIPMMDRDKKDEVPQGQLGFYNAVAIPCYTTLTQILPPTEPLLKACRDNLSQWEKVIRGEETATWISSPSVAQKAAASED

| Compound | AC50 | outcome |
| --- | --- | --- |
| CC1(C)C(=O)N(CO)C(=O)N1CO | 46.5 µM (active) |  |
| CCCCOCC(C)O (configuration not stated) |  | inactive |
| C=CC(=O)O[C@H]1C[C@@H]2CC[C@@]1(C)C2(C)C | 3.57 µM (active) |  |
| O=C1CCCCCCCCCCCN1 |  | inactive |
| Cn1cccc1 | 5.59 µM (active) |  |
| CCCSSCCC |  | inactive |
| C=C(C)C1CC=C(C)C(OC(C)=O)C1 (configuration not stated) |  | inactive |
| CCN(CC)c1cccc(C)c1 |  | inactive |
| [Cl][Sc]([Cl])[Cl] | 1.67 µM (active) |  |
| CC(=O)OC1CCCCC1 |  | inactive |
| O=C1CCCCCCCCCCC1 |  | inactive |
| CCC1(C)C(=O)N(Cl)C(=O)N1Cl (configuration not stated) | 20.7 µM (active) |  |

target: human Phosphoinositide 3-kinase alpha (PI3Ka), PIK3CA (gene 5290) (UniProt P42336); assay: NVS_ENZ_hPI3Ka: NovaScreen (NVS) Enzymatic Assay for human Phosphoinositide 3-kinase alpha (PI3Ka) (AID 2283196)
Protocol: NVS_ENZ_hPI3Ka is a biochemical, single-readout assay that uses extracted gene-proteins in a cell-free assay. Measurements were taken 1 hour after chemical dosing in a 384-well plate.NVS_ENZ_hPI3Ka is one of one assay component(s) measured or calculated from the NVS_ENZ_hPI3Ka assay. It is designed to make measurements of enzyme activity, a form of enzyme reporter, as detected with fluorescence intensity signals by Fluorescence and electrophoretic mobility shift technology.Data from the assay component NVS_ENZ_hPI3Ka was analyzed into 1 assay endpoint. This assay endpoint, NVS_ENZ_hPI3Ka, was analyzed in the positive analysis fitting direction relative to DMSO as the negative control and baseline of activity. Using a type of enzyme reporter, loss-of-signal activity can be used to understand changes in the enzymatic activity as they relate to the gene PIK3CA. Furthermore, this assay endpoint can be referred to as a primary readout, because this assay has produced multiple assay endpoints where this one serves a enzymatic activity function. To generalize the intended target to other relatable targets, this assay endpoint is annotated to the kinase intended target family, where the subfamily is phosphoinositol kinase.
Binding assays used specific radioligands (tritiated, iodinated) with non-radioactive competitive displacement ligands in agonist or antagonist protocols (as indicated) and various reference compounds and inhibitors to titrate specific binding to receptors and transporters. Most enzyme assays (CYPs, kinases, phosphatases, proteases, HDACs) used recombinant protein and specific substrates (fluorescence mostly, some colorimetric and radioactive) and inhibitors, followed by a biochemical separation of substrate and product. All assays for the biochemical HTS were initially run in duplicate at a single concentration (10 uM for CYP450 assays and 25 uM for all others). Assay-chemical combinations meeting a pre-defined threshold (e.g., 30% inhibition and other criteria defined below) were then run in singleton concentration-response format with maximum concentration of 20 uM for CYPs and 50 uM for all others. Each assay was run with positive and negative controls, and concurrent controls on every plate. The follow-up (secondary) screen tested active chemical-pairs in concentration series, as well as a few additional assays not tested in the primary screen, some selected negative inactives, and several cases re-run in the concentration series for confirmatory purposes.

Sequence of human Phosphoinositide 3-kinase alpha (PI3Ka), PIK3CA (gene 5290) (P42336 whole entry, looked up): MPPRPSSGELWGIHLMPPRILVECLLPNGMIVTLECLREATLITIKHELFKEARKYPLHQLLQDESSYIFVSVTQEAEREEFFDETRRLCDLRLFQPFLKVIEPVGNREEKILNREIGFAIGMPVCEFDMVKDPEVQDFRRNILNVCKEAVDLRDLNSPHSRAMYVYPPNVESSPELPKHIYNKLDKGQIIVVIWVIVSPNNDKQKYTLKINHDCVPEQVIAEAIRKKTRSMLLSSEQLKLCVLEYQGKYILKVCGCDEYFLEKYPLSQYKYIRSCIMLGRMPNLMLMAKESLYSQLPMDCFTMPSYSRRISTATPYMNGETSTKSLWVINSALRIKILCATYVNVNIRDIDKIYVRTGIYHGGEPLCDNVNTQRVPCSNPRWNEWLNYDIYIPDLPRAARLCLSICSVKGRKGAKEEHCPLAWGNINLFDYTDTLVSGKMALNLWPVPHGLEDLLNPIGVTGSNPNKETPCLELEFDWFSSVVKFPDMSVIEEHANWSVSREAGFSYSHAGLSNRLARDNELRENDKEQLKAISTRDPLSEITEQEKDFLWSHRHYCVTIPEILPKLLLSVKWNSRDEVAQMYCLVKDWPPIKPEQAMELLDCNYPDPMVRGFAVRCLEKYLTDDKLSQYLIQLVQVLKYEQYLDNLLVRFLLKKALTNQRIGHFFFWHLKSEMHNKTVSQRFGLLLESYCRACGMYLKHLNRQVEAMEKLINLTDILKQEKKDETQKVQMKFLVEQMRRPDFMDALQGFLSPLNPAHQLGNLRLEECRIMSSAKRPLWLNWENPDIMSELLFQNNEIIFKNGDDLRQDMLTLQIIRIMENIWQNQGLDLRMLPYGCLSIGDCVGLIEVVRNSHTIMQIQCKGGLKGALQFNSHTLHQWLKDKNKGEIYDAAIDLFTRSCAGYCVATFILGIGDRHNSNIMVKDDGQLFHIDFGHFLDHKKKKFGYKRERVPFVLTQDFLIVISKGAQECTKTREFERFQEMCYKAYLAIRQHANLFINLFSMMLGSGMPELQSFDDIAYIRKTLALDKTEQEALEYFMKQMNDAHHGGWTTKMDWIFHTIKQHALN

| Compound | AC50 | outcome |
| --- | --- | --- |
| C=C(C)C1CC=C(C)C(OC(C)=O)C1 (configuration not stated) | 25 µM (active) |  |
| Oc1ccc(/C=C/c2cc(O)cc(O)c2)cc1 |  | inactive |
| O=C1CCCCCCCCCCC1 |  | inactive |
